# Like-named read-outs stand apart in the source and are kept apart here.
# Tests used:
# Parameters in all cases: species or system human, MV4-11 + K-562 + COLO205 + SK-N-BE2 + OVCAR-8
# ACVR1B = conditions: read-out: apparent Kd, n = 1
# ACVR1 = conditions: read-out: apparent Kd, compound concentrations: 100 nM and 1000 nM (sheet 'Samples'), n = 1
# ACVR2B = conditions: read-out: apparent Kd, compound concentrations: 100 nM and 1000 nM (sheet 'Samples'), n = 1
# ADCK3 = conditions: read-out: apparent Kd, n = 1
# RET = conditions: read-out: apparent Kd; compound concentrations: 100 nM and 1000 nM (sheet 'Samples'), CATDS: 0.12802615197662401; n = 1
# RIPK2 = conditions: read-out: apparent Kd, compound concentrations: 100 nM and 1000 nM (sheet 'Samples'), n = 1
# RIPK3 = conditions: read-out: apparent Kd, compound concentrations: 100 nM and 1000 nM (sheet 'Samples'), n = 1
# TGFBR1 = conditions: read-out: apparent Kd, compound concentrations: 100 nM and 1000 nM (sheet 'Samples'), n = 1
# CIT = conditions: read-out: apparent Kd; compound concentrations: 100 nM and 1000 nM (sheet 'Samples'), CATDS: 4.5392232292010899E-2; n = 1
# CSNK1A1 = conditions: read-out: apparent Kd, compound concentrations: 100 nM and 1000 nM (sheet 'Samples'), n = 1
# CSNK1D = conditions: read-out: apparent Kd; compound concentrations: 100 nM and 1000 nM (sheet 'Samples'), CATDS: 0.391959397884028; n = 1
# CSNK1E = conditions: read-out: apparent Kd; compound concentrations: 100 nM and 1000 nM (sheet 'Samples'), CATDS: 0.26273499221924201; n = 1
# DDR1 = conditions: read-out: apparent Kd; compound concentrations: 100 nM and 1000 nM (sheet 'Samples'), CATDS: 4.8095496683990102E-2; n = 1
# DDR2 = conditions: read-out: apparent Kd; compound concentrations: 100 nM and 1000 nM (sheet 'Samples'), CATDS: 4.5410766330070199E-2; n = 1
# GAK = conditions: read-out: apparent Kd; compound concentrations: 100 nM and 1000 nM (sheet 'Samples'), CATDS: 2.6841490369303E-2; n = 1
# JAK1 = conditions: read-out: apparent Kd; compound concentrations: 100 nM and 1000 nM (sheet 'Samples'), CATDS: 2.6628241709745499E-2; n = 1
# MAPK10 = conditions: read-out: apparent Kd; compound concentrations: 100 nM and 1000 nM (sheet 'Samples'), CATDS: 4.9321772364443003E-2; n = 1
# MAPK11 = conditions: read-out: apparent Kd; compound concentrations: 100 nM and 1000 nM (sheet 'Samples'), CATDS: 2.6556217045786298E-2; n = 1
# MAPK14 = conditions: read-out: apparent Kd; compound concentrations: 100 nM and 1000 nM (sheet 'Samples'), CATDS: 9.6245202156368906E-2; n = 1
# MAPK8 = conditions: read-out: apparent Kd; compound concentrations: 100 nM and 1000 nM (sheet 'Samples'), CATDS: 2.73704072863558E-2; n = 1
# MAPK9 = conditions: read-out: apparent Kd; compound concentrations: 100 nM and 1000 nM (sheet 'Samples'), CATDS: 5.3906209351099597E-2; n = 1
# MAPKAPK2 = conditions: read-out: apparent Kd; compound concentrations: 100 nM and 1000 nM (sheet 'Samples'), CATDS: 8.8407398731798204E-2; n = 1
# MYLK3 = conditions: read-out: apparent Kd; compound concentrations: 100 nM and 1000 nM (sheet 'Samples'), CATDS: 2.9739343508474202E-2; n = 1
# NLK = conditions: read-out: apparent Kd; compound concentrations: 100 nM and 1000 nM (sheet 'Samples'), CATDS: 4.6610928560784803E-2; n = 1
# PKN3 = conditions: read-out: apparent Kd; compound concentrations: 100 nM and 1000 nM (sheet 'Samples'), CATDS: 2.84976438170014E-2; n = 1
# PRKD2 = conditions: read-out: apparent Kd, compound concentrations: 100 nM and 1000 nM (sheet 'Samples'), n = 1
# PRKD3 = conditions: read-out: apparent Kd, compound concentrations: 100 nM and 1000 nM (sheet 'Samples'), n = 1
# TNIK = conditions: read-out: apparent Kd; compound concentrations: 100 nM and 1000 nM (sheet 'Samples'), CATDS: 2.6108076869188701E-2; n = 1
# OPA1 = conditions: read-out: apparent Kd; compound concentrations: 100 nM and 1000 nM (sheet 'Samples'), CATDS: 7.7038231613769201E-2; n = 1
# TGFBR2 = conditions: read-out: apparent Kd; compound concentrations: 100 nM and 1000 nM (sheet 'Samples'), CATDS: 8.4852154522950404E-2; n = 1
# [1] = compound concentrations:100 nM and 1000 nM (sheet 'Samples')
structure (smiles),measurement,setting,value
Cl.c1ccc(-c2ccc3c(Nc4ccc5[nH]ncc5c4)ccnc3c2)nc1 [GW440137A],potency estimated from few doses,"ACVR1B; compound concentrations: 100 nM and 1000 nM (sheet 'Samples'), CATDS: 0.112387102296717",766 nM
same,potency estimated from few doses,ACVR1; CATDS: 0.106513578189519,904 nM
same,potency estimated from few doses,ACVR2B; CATDS: 0.67382048852526699,11.9 nM
same,potency estimated from few doses,"ADCK3; compound concentrations: 100 nM and 1000 nM (sheet 'Samples'), CATDS: 9.7735008507333701E-2",1200 nM
same,potency estimated from few doses,RET,525 nM
same,potency estimated from few doses,RIPK2; CATDS: 0.29852587031983902,58.9 nM
same,potency estimated from few doses,RIPK3; CATDS: 9.0295884260328696E-2,1600 nM
same,potency estimated from few doses,TGFBR1; CATDS: 8.5016049032497404E-2,2060 nM
Nc1nccc(-c2c(-c3ccc(F)cc3)ncn2C2CCC(O)CC2)n1 (centres unmarked) [SB-223133],potency estimated from few doses,"ACVR1B; compound concentrations: 100 nM and 1000 nM (sheet 'Samples'), CATDS: 5.67589208103269E-2",74.5 nM
same,potency estimated from few doses,ACVR1; CATDS: 2.5761015840506201E-2,1350 nM
same,potency estimated from few doses,CIT,140 nM
same,potency estimated from few doses,CSNK1A1; CATDS: 0.114009601510889,15 nM
same,potency estimated from few doses,CSNK1D,1.72 nM
same,potency estimated from few doses,CSNK1E,3.2 nM
same,potency estimated from few doses,DDR1,118 nM
same,potency estimated from few doses,DDR2,140 nM
same,potency estimated from few doses,GAK,1070 nM
same,potency estimated from few doses,JAK1,1120 nM
same,potency estimated from few doses,MAPK10,110 nM
same,potency estimated from few doses,MAPK11,1140 nM
same,potency estimated from few doses,MAPK14,21.4 nM
same,potency estimated from few doses,MAPK8,969 nM
same,potency estimated from few doses,MAPK9,85.6 nM
same,potency estimated from few doses,MAPKAPK2,25.8 nM
same,potency estimated from few doses,MYLK3,653 nM
same,potency estimated from few doses,NLK,129 nM
same,potency estimated from few doses,PKN3,794 nM
same,potency estimated from few doses,PRKD2; CATDS: 2.85113335407263E-2,793 nM
same,potency estimated from few doses,PRKD3; CATDS: 2.77377290368628E-2,906 nM
same,potency estimated from few doses,RIPK2; CATDS: 7.8449677339207394E-2,33.7 nM
same,potency estimated from few doses,RIPK3; CATDS: 2.3985776131164802E-2,2140 nM
same,potency estimated from few doses,TGFBR1; CATDS: 3.9958881168014597E-2,210 nM
same,potency estimated from few doses,TNIK,1250 nM
COc1ccc2cc(-c3c(-c4ccncc4)nc(-c4ccc(S(C)(=O)=O)cc4C)n3C)ccc2c1 [SB-633825],potency estimated from few doses,ACVR1B; [1],686 nM
same,potency estimated from few doses,ADCK3; [1],803 nM
Cc1ccnc2ccc(-c3sc(N)nc3-c3ccccn3)nc12 [GW777257X],potency estimated from few doses,"ACVR1B; compound concentrations: 100 nM and 1000 nM (sheet 'Samples'), CATDS: 0.44095653710551203",5.66 nM
same,potency estimated from few doses,ACVR2B; CATDS: 9.05518688532823E-2,854 nM
same,potency estimated from few doses,CSNK1A1; CATDS: 7.5324168753573395E-2,1730 nM
same,potency estimated from few doses,OPA1,1570 nM
same,potency estimated from few doses,PRKD2; CATDS: 0.11729729568005599,384 nM
same,potency estimated from few doses,PRKD3; CATDS: 0.118060499220425,377 nM
same,potency estimated from few doses,RIPK2; CATDS: 9.3212886773084105E-2,776 nM
same,potency estimated from few doses,TGFBR1; CATDS: 0.51991943788690098,4.12 nM
same,potency estimated from few doses,TGFBR2,1070 nM

# Source: publication PMC11062922 (Nature Chemical Biology, 2023)
